Shown are actives, neighbours in structure and some others; about 2.8% of the full set was active somewhere.
HepG2 tox = counter-screen for TGF-b inhibitors: cytotoxicity in HepG2 cells. HepG2 CAGA-GFP viability, ATP luminescence, 18 h. Potency, µM (series often up to 46.1 µM), inactives show at the top dose activity change, negative = cytotoxicity, usual class: cytotoxic. hit rate 0.76% among 410,000
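CellTiter-Glo luminescence gave cytotoxicity after 18 hours at 37 degrees C. The cells were HepG2 CAGA-GFP in 1% FBS DMEM, stimulated with 500 pg/mL TGF-beta after compound addition. %Activity was normalised to no-cell wells (complete cell-killing) and DMSO (no toxicity), and curves were fitted and classified.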
HTT ATP protect = protects HTT-Q103 PC12 cells, measured by ATP | PC12 HTT-Q103 induced, cytoprotection, ATP luminescence, 40 h | AID 1471 | hit rate 0.14% among 230,000 | Potency, µM (top dose mostly 56.4 µM), inactives show cytoprotection (ATP increase), usual class: activators; note: % of control where 0% means no effect; nearly all actives have a fitted effect of over 45% in size
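PC12 cells stably carrying ecdysone-inducible Htt exon 1 (Q103)–GFP were induced with 100 nM tebufenozide (final) alongside library compounds in a dose series. Cytoprotection was scored as retained ATP by ATPlite luminescence.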
HttQ103 aggreg = mutant huntingtin aggregation inhibition. PC12 HttQ103-GFP aggregates, Acumen cytometry, 40 h. hit rate 1.1% among 220,000. Potency, µM (doses to about 46.1 µM), inactives show at the top dose activity change, negative = inhibition, usual class: inhibitors; note: % is set by controls: 0 for no effect and ±100 for the full control effect; nearly all actives have a fitted effect of over 60% in size
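Aggregate formation scored by laser-scanning cytometer (488 excitation, 500–530 emission) in lysed PC12 cells expressing Q103-GFP after 100 nM tebufenozide induction; library tested in dose series, with ATPLite reagent added in the multiplex.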
ATXN2 expr inh = ATXN2 expression inhibition | HEK-293 ATXN2-luciferase reporter, luminescence, 24 h | hit rate 0.72% among 360,000 | Potency, µM (top dose mostly 57 µM), for inactives: top-dose activity change, negative = inhibition, usual class: inhibitors; note: % is set by controls: 0 for no effect and ±100 for the full control effect; nearly all actives have a fitted effect of over 55% in size
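ATXN2-luciferase reporter cells (luciferase flanked by upstream and downstream ATXN2 gene portions) were treated 24 h at 37 °C with compounds at up to 57 uM. SteadyGlo luminescence gave expression; GF-AFC fluorescence gave viability.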
TGFb SMAD3 inh = blocks TGF-b signaling. Potency, µM (doses to about 46.1 µM), inactives show at the top dose activity, negative = inhibition, hits mostly inhibitors. hit rate 1.2% among 410,000. HepG2 CAGA-GFP TGF-b/SMAD3 reporter, GFP fluorescence, 18 h; TGF-beta stimulated, 500 pg/mL final; note: % is set by controls: 0 for no effect and ±100 for the full control effect; nearly all actives have a fitted effect of over 65% in size
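Cell-based qHTS in HEPG2 carrying a CAGA-GFP Smad reporter; compounds added before 500 pg/mL final TGF-beta, 18 h incubation at 37 degrees C, GFP fluorescence quantified per cell by imaging cytometry.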
ATXN viability = viability counter-screen for ATXN expression inhibitors; AID 651635; S2 cells (HEK-293 line with an ATXN2-luciferase reporter) viability, CellTiter-Fluor protease fluorescence, 24 h; hit rate 0.49% among 400,000; Potency, µM (series often up to 56.7 µM), actives largely listed as cytotoxic; note: nearly all actives have a fitted effect of over 40% in size
Starred values were filed as active, the others as inactive; i = inactive; ? = inconclusive; . = no result given; [ ] = another dose, or the depositor's remark. Calls come from the whole dose curve; as a rule, active = well fitted curve in the direction sought with a large enough effect; inconclusive = small, poorly fitted or top-dose-only effect, or another doubt; inactive = no such curve, though single readings can be large; an effect the other way counts as inactive or inconclusive. Potency is the fitted concentration of half-maximal effect.

SMILES | HepG2 tox | HTT ATP protect | HttQ103 aggreg | ATXN2 expr inh | TGFb SMAD3 inh | ATXN viability
Cc1ccc2cccc(N=Cc3c(C)[nH]n(-c4ccccc4)c3=O)c2n1 | -55.1% | 7.0%[10 µM] | ? | 28.2µM* | ? | i
Nc1nc(=O)n([C@H]2CSC(CO)O2)cc1F (stereo partly drawn) | . | . | . | -5.0% | . | .
Cc1cc(C)c2c(c1)C1C=CCC1C(C(=O)O)N2 (stereo not drawn) | 5.4% | . | . | . | -6.4% | .
COc1cccc(/C=N/NC(=O)c2c(C)nc3ccc(Br)cn23)c1O | -19.0% | -155.4% | 2.24µM* | 0.631µM* | ? | i
Cc1nc([N+](=O)[O-])c(Br)n1CC(=O)c1ccc(F)cc1 | -13.9% | -248.4% | 28.2µM* | -12.9% | 0.0% | i
N#C/C(=C\c1cccc([N+](=O)[O-])c1)C(=O)NCc1ccc(Cl)cc1 | -27.9% | . | 8.3% | 23.8µM* | ? | ?
COc1ccccc1NS(=O)(=O)c1cccc(C(=O)N/N=C/c2ccc3c(c2)OCCO3)c1 | 4.7% | 16.4%[0.074 µM] | -1.2% | 35.8% | 5.4% | i
CC(Oc1ccc(F)cc1)C(=O)Nc1nc(-c2ccccn2)cs1 (stereo not drawn) | 10.0% | . | . | 7.94µM* | ? | ?
COc1cc(=O)n2c(c1C(=O)N(C)C(C)c1ccco1)CCN(C(=O)c1ccc(C(C)=O)cc1)CC2 (stereo not drawn) | . | . | . | . | . | i
C=C1CCN(C(C(=O)O)C(C)C)S(=O)(=O)c2ccccc21 (stereo not drawn) | -7.4% | . | . | . | 2.4% | .
Cn1c(=O)c2c3c(sc2n2c(SCC(N)=O)nnc12)CC(C(C)(C)C)CC3 (stereo not drawn) | 12.6µM* | -2.0% | -15.4% | -10.9% | 0.9% | i
COCC(=O)Nc1cc(C(=O)N2CCc3sccc3C2)c2c(c1)nc(-c1ccncc1)n2C | . | . | . | . | . | i
CC1=C(C(=O)N(C(C)C)C(C)C)CC(CC(=O)NCc2cccs2)C(=O)N1Cc1ccc(C(C)(C)C)cc1 (stereo not drawn) | 15.8µM* | . | . | ? | ? | ?
CO/N=C\[C@@H](NS(=O)(=O)c1ccc(C)cc1)[C@H](C)/C=C\CC(=O)OC | . | -75.7%[10 µM] | . | . | . | .
C/C=C(/C(=C/C)c1ccc(OC(C)=O)cc1)c1ccc(OC(C)=O)cc1 | . | . | . | -12.1% | . | i
CN(C(=O)COC(=O)c1ccccc1Nc1ccccc1)c1c(N)n(Cc2ccccc2)c(=O)[nH]c1=O | 14.4% | . | . | ? | ? | i
COC(=O)c1ccc2nc(-c3ccc(OC)c(OC)c3)c(Cc3ccccc3OC)n2c1 | -26.5% | . | . | -8.5% | ? | ?
CCOc1ccc(C2NC(=O)c3n[nH]c(C)c32)cc1 (stereo not drawn) | -0.7% | -11.5% | 2.3% | 0.3% | 0.6% | i
COc1cc([C@@H]2c3cc4c(cc3[C@@H](O[C@@H]3O[C@@H]5CO[C@@H](c6cccs6)O[C@@H]5[C@H](O)[C@@H]3O)[C@H]3COC(=O)[C@H]23)OCO4)cc(OC)c1O | . | . | . | 0.172µM* | . | .
Cc1ccc2[nH]c3c(c2c1)CCCC3C(N)=O (stereo not drawn) | -5.1% | 2.8%[10 µM] | 4.2% | -1.9% | -12.7% | i
Cc1cc(C(=O)COC(=O)c2ccccc2O)c(C)n1Cc1cccs1 | -2.9% | -36.8% | -22.8% | 0.708µM* | -36.8% | i
O=C(Cc1c[nH]c2ccccc12)N1CCC(n2c(C3CCCO3)nc3cc(C(F)(F)F)ccc32)CC1 (stereo not drawn) | . | . | . | . | . | i
CCOC(=O)[C@@](C)(N)Cc1ccc(O)c(O)c1 | . | . | . | -26.0% | . | ?
CC(C)CC(=O)Nc1ccc(C(=O)NNC(=S)NC(=O)C2CCCCC2)cc1 | 2.8% | 18.1% | 10µM* | -32.2% | 6.1% | i
CCCCCc1cc(=O)oc2c(C(CCN3CCCCC3)c3ccc4c(c3)OCO4)c(OC)cc(OC)c12 (stereo not drawn) | -93.1% | -26.0%[10 µM] | -14.7%[9.22 µM] | 31.6µM* | 17.8µM* | 17.8µM*
SMILES | HepG2 tox | HTT ATP protect | HttQ103 aggreg | ATXN2 expr inh | TGFb SMAD3 inh | ATXN viability
C=C(CO)[C@H]1Cc2c(ccc3c2O[C@H]2COc4cc(OC)c(OC)cc4[C@@H]2C3=O)O1 | . | 2.3% | . | . | . | .
CC1CCc2c(cc(-c3ccccc3)n2-c2ccc(C(=O)NC(C)C)cc2)C1 (stereo not drawn) | -1.2% | . | . | . | 7.94µM* | .
CN(C(=O)CSc1n[nH]c(-c2cccs2)n1)C1CCS(=O)(=O)C1 (stereo not drawn) | 11.2µM* | . | . | 2.6% | 7.0% | i
C#C[C@]1(OC(C)=O)CC[C@H]2[C@@H]3CCC4=C/C(=N/O)CC[C@@H]4[C@H]3CC[C@@]21CC | . | -15.8% | -17.5% | ? | . | ?
C=CC[C@@H](CC(=O)N(CCO)Cc1ccccc1)C(=O)N[C@H](COC(=O)[C@@H](CC=C)Cc1ccc(F)cc1)Cc1c[nH]c2ccccc12 | -12.9% | . | . | 0.0% | ? | ?
Cc1ccc(S(=O)(=O)N2CCN(C(=O)CSC(=S)N3CCCC3)CC2)c(C)c1 | 10µM* | . | . | ? | 11.2µM* | ?
CCOc1ccc(Oc2ccccc2NC(=O)CCc2nc3ccccc3c(=O)[nH]2)cc1 | -20.1% | . | . | . | -27.2% | i
N#C/C(=C(/O)CN1CCN(c2ccccc2F)CC1)c1nc(-c2ccc(Cl)cc2)cs1 | -44.2% | -67.6% | ? | ? | 7.94µM* | i
CC(=O)Nc1ccc(Sc2ccc([N+](=O)[O-])o2)cc1 | 20µM* | . | . | ? | ? | ?
Cn1cc(CN2CCC(C3(c4ccccn4)NC(=O)N(CC4CCCO4)C3=O)CC2)c2ccccc21 (stereo not drawn) | . | . | . | . | . | i
Cc1nn(Cc2cccc(F)c2)c(C)c1NC(=O)c1ccc(COc2ccccc2Cl)cc1 | 2.5% | -55.8% | ? | 3.16µM* | ? | ?
COc1cc(CNCCc2c[nH]c3ccccc23)ccc1OCc1ccccc1F | 12.6µM* | -106.2% | -11.6% | ? | ? | ?
CC(=O)Nc1ccc(C2Sc3ccccc3NC3=C2C(=O)c2ccccc23)cc1 (stereo not drawn) | -25.6% | . | . | 12.0% | ? | 15.8µM*
CC(O)C#C[Si](C)(C)c1ccccc1 (stereo not drawn) | . | 0.5% | . | . | . | .
Cc1ccc(NC(=O)Cn2c(=O)n(Cc3ccco3)c(=O)c3ccccc32)cc1 | 4.8% | . | . | -4.5% | -13.3% | i
CCCC(=O)NC(c1ccccc1)c1ccc2cccnc2c1O (stereo not drawn) | -25.1% | . | . | 14.1µM* | ? | i
CC(C)(C)n1ncc2c(=O)n(Cc3cccc(C(F)(F)F)c3Cl)cnc21 | 6.0% | . | . | . | -1.4% | .
O=C(Nc1nc(-c2ccccn2)cs1)c1ccc(Br)s1 | -12.0% | -51.0% | 1.26µM* | ? | -28.0% | ?
Oc1c(C(Nc2ccccn2)c2ccccc2)ccc2cccnc12 (stereo not drawn) | -30.9% | . | . | . | -18.8% | .
COc1ccc(C(=O)N(Cc2cc3cccc(C)c3nc2N(C)C)CC2CCCO2)cc1 (stereo not drawn) | . | . | . | . | . | i
CCOC(=O)C[C@H]1c2cc(F)ccc2S(=O)(=O)N1Cc1cc(OC)c(OC)c(OC)c1 | -14.8% | . | . | . | ? | .
CC1=C(C)/C(=N\OS(=O)(=O)c2ccc(C)cc2)C=CC1=O | 3.98µM* | -20.6%[10 µM] | ? | ? | 2.82µM* | 8.91µM*
CN(C)c1ccc(/C=C2\CCc3cc(N)ccc32)cc1 | -29.0% | . | . | . | -6.9% | .

Assay outcomes as filed in PubChem.
